In PubChem BioAssay:
Unmarked numbers belong to inactive results. For part of these data: Entries with a potency or affinity are not part of this list. Active and inactive are the calls of the source. Unless noted, no rule for the calls is given here.

What was measured:
[1] = antimalarial activity against Dd2 strain (AID 2302;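 active = growth inhibition above 50% at the single 2 µM test dose, taken to imply half-maximal potency below 2 µM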;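 also: 0% = DMSO untreated growth and 100% = chloroquine plus artemisinin killed control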); conditions: P. falciparum Dd2 in RBCs, LDH growth readout, 72 h; at 2 µM; hits give high values
[2] = HepG2 cytotoxicity, primary screen, cytotoxicity control for P. falciparum antimalarial project, cell-based, ATP luminescence (AID 2303;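 active = inhibition above 50%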;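 also: 0% = DMSO wells and 100% = digitonin-killed cells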); conditions: HepG2 viability, 24-48 h, at 10 µM, hits give high values
[3] = molecular target: L-lactate dehydrogenase (Plasmodium falciparum (isolate CDC / Honduras)) (UniProt Q27743); experiment: PfLDH activity inhibition – cell lysate, 3D7 strain, counter-screen for P. falciparum growth inhibition project (AID 2304);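 also: 0% = vehicle and 100% = reference inhibitor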; conditions: P. falciparum 3D7 crude extract, LDH APAD/NBT absorbance; at 2 µM; hits give high values
L-lactate dehydrogenase (Plasmodium falciparum (isolate CDC / Honduras)), sequence (Q27743 whole entry, looked up): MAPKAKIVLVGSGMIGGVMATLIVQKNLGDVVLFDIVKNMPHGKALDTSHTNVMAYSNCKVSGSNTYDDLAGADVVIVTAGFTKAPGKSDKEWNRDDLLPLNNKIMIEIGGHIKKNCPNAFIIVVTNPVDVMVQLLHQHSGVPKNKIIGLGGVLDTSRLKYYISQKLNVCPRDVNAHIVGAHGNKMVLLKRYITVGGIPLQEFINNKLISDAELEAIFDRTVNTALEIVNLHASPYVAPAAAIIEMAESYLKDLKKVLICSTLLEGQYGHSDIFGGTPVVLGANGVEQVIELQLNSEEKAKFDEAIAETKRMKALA

[4] = inhibition of 3D7 malaria parasite growth – strain 3D7 (AID 2306);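 also: 0% = DMSO wells and 100% = chloroquine plus artemisinin control wells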; conditions: P. falciparum 3D7 erythrocytic growth, LDH absorbance, 72 h; at 2 µM; hits give high values
[5] = molecular target: Calcium-dependent protein kinase 1 (Plasmodium falciparum (isolate 3D7)) (UniProt P62344); experiment: PfCDPK1 kinase inhibitors, biochemical, TCAMS library (AID 1159585; cut-off not given, nearly all actives have IC50 up to about 0.98 µM;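 also: inhibitors leave more ATP so luminescence rises with inhibition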); conditions: recombinant PfCDPK1, Kinase-Glo ATP depletion luminescence
Calcium-dependent protein kinase 1 (Plasmodium falciparum (isolate 3D7)), sequence (P62344 whole entry, looked up): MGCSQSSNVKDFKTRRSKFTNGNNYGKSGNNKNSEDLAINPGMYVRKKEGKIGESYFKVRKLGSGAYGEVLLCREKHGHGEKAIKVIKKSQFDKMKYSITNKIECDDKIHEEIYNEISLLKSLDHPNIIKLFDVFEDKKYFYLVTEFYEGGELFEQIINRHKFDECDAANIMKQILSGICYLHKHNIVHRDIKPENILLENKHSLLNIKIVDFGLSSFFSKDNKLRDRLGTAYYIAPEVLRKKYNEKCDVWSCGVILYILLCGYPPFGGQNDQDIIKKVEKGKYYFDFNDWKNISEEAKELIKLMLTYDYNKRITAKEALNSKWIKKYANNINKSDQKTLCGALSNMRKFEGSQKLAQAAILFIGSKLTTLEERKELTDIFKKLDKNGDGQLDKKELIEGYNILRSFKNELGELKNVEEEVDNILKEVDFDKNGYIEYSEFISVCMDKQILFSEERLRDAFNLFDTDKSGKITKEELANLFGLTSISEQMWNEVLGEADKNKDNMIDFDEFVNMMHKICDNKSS

[6] = molecular target: Plasmodium falciparum protein kinase 6 (PK6, PF3D7_1337100) (UniProt Q8IDW1); experiment: PfPK6 kinase inhibitors, biochemical, TCAMS library (AID 1159586); conditions: recombinant PfPK6, Kinase-Glo ATP depletion luminescence
Plasmodium falciparum protein kinase 6 (PK6, PF3D7_1337100), sequence (Q8IDW1 1-305): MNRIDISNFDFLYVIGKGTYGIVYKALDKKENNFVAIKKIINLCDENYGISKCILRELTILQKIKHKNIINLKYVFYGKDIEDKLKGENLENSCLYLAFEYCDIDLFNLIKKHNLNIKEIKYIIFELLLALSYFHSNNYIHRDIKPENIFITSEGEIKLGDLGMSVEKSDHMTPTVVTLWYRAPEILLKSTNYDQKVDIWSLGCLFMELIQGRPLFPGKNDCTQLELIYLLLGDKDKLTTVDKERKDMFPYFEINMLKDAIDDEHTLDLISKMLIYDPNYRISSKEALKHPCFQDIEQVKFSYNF

[7] = molecular target: Protein kinase 7 (PK7), Plasmodium falciparum 3D7 (PF3D7_0213400) (UniProt Q7YTF7); experiment: inhibition of Plasmodium PK7 catalytic activity – biochemical, TCAMS antimalarial set, Kinase-Glo luminescence (AID 1159587); conditions: recombinant PfPK7, Kinase-Glo ATP depletion luminescence
Protein kinase 7 (PK7), Plasmodium falciparum 3D7 (PF3D7_0213400), sequence (Q7YTF7 1-343): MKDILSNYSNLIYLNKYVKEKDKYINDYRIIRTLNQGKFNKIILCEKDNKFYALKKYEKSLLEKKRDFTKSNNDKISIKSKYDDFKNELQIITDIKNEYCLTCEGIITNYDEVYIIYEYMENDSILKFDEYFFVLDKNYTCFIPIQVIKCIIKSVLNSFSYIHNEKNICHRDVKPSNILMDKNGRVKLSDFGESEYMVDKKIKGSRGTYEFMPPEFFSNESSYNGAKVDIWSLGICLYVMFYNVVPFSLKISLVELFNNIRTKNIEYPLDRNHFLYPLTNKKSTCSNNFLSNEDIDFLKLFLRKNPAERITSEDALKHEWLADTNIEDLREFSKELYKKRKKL

[8] = molecular target: Calcium-dependent protein kinase 4 (Plasmodium falciparum (isolate 3D7)) (UniProt Q8IBS5); experiment: PfCDPK4 kinase inhibitors, biochemical, TCAMS library (AID 1159588; cut-off not given, nearly all actives have IC50 up to about 0.91 µM); conditions: recombinant PfCDPK4, Kinase-Glo ATP depletion luminescence
Calcium-dependent protein kinase 4 (Plasmodium falciparum (isolate 3D7)), sequence (Q8IBS5 whole entry, looked up): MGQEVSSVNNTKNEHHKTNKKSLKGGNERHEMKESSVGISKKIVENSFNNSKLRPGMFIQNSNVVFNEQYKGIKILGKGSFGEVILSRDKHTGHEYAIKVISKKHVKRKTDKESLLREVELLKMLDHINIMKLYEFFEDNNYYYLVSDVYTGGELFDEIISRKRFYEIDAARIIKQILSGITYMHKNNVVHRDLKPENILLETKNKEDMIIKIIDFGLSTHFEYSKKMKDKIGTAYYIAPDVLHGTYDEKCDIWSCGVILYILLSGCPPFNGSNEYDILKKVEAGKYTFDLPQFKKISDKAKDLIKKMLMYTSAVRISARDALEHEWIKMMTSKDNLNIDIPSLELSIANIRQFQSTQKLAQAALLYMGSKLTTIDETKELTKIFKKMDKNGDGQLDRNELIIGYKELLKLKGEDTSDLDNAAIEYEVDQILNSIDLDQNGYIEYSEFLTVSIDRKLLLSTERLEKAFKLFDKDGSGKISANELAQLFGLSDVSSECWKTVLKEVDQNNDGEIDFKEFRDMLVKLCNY

SMILES | growth inhibition [1] | inhibition [2] | inhibition [3] | growth inhibition [4] | outcome [5] | outcome [6] | outcome [7] | outcome [8]
O=C(/C=C/c1ccc(Cl)c(Cl)c1)N1CCC(CCN2CCC(c3nc4ccc(O)cc4[nH]3)CC2)CC1 | 60% (active) | 42% | 4% | 100% (active) | inactive | inactive | inactive | inactive
CN1CCN(CC(=O)Nc2ccc(-c3ccc(-c4nc5ccc(C(F)(F)F)cc5[nH]4)cc3)cc2)CC1 | 98% (active) | 43% | -3% | 101% (active) | inactive | inactive | inactive | inactive
CC(=O)Nc1ccc(CN(Cc2ccc(OC(C)(C)C)cc2)Cc2ccc3c(c2)OCCO3)cc1 | 75% (active) | 7% | 5% | 91% (active) | inactive | inactive | inactive | inactive
Cn1cncc1CNCc1ccc(-c2cccc(-c3nc4ccccc4[nH]3)c2)cc1 | 92% (active) | 19% | -1% | 101% (active) | inactive | inactive | inactive | inactive
CC(C)(CC1CCCCC1)NC(=O)[C@H](CC1CCCCC1)Nc1ccc(C#N)c2ccccc12 | 52% (active) | 14% | -2% | 98% (active) | inactive | inactive | inactive | inactive
O=C(NCc1ccc(Cl)c(Cl)c1)c1cccc(C2CCCN(Cc3ccc4nc[nH]c4c3)C2)c1 (stereo not drawn) | 30% | 3% | 5% | 95% (active) | inactive | inactive | inactive | inactive
CCN(CC)C(=NC(N)=NCCCCCCN=C(N)N=C(Nc1ccc(Cl)cc1)N(CC)CC)Nc1ccc(Cl)cc1 | 96% (active) | 1% | 8% | 97% (active) | inactive | inactive | inactive | inactive
CC(C)NCc1cccc(-c2ccc(-c3nc4ccc(C(F)(F)F)cc4[nH]3)cc2)c1 | 96% (active) | 7% | -6% | 99% (active) | inactive | inactive | inactive | inactive
CC(C)Oc1cccc(-c2ccc(C(=O)NCC3CCCN(Cc4cccc(C(F)(F)F)c4)C3)s2)c1 (stereo not drawn) | 28% | 10% | -2% | 91% (active) | inactive | inactive | inactive | inactive
O=C(Nc1ccc(Cl)cc1)Nc1cccc(-c2cccc(-c3nc4ccccc4[nH]3)c2)c1 | 56% (active) | 70% (active) | 0% | 100% (active) | inactive | inactive | inactive | inactive
CCc1ccc(NC(=O)c2ccc(CN3CCCN(CCC(C)C)CC3)cc2)cc1 | 25% | 48% | -7% | 96% (active) | inactive | inactive | inactive | inactive
CNCCNCc1ccc(-c2ccc(-c3nc4c(C)cccc4[nH]3)cc2)cc1 | 79% (active) | 19% | -5% | 96% (active) | inactive | inactive | inactive | inactive
CCOC(=O)c1ccc(NC(=O)Nc2cccc(-c3ccc(-c4nc5ccc(F)cc5[nH]4)cc3)c2)cc1 | 97% (active) | 40% | 1% | 101% (active) | inactive | inactive | inactive | inactive
COc1ccc(Nc2nccc(N3CCC(NC(=O)C(C)c4ccc(Cl)cc4)CC3)n2)cc1 (stereo not drawn) | 52% (active) | 18% | -2% | 94% (active) | inactive | inactive | inactive | inactive
CCN(CCCN1CCCCC1)c1cc(C)nc(Nc2ccc(C)cc2Cl)n1 | 25% | 44% | 1% | 93% (active) | inactive | inactive | inactive | inactive
CN1CCC(Oc2ccc(CN3CC[C@H](NC(=O)c4ccc(Cl)c(Cl)c4)C3)c3ccccc23)C1 (stereo partly drawn) | 82% (active) | 52% (active) | 3% | 100% (active) | inactive | inactive | inactive | inactive
O=S(=O)(c1ccc(OCc2ccc(Cl)cc2)cc1)c1cc2c(c(-c3ccc(F)cc3)c1)CCN(CC1CC1)CC2 | 14% | -5% | -5% | 84% (active) | inactive | inactive | inactive | inactive
CN(C)c1ccc(-c2ccc(C(=O)NC3CCN(Cc4cccc(C(F)(F)F)c4)CC3)s2)cc1 | 77% (active) | 35% | 0% | 96% (active) | inactive | inactive | inactive | inactive

SMILES | growth inhibition [1] | inhibition [2] | inhibition [3] | growth inhibition [4] | outcome [5] | outcome [6] | outcome [7] | outcome [8]
CC(CN1CCN(C)CC1)C(=O)Nc1ccc(-c2ccc(-c3nc4ccc(C(F)(F)F)cc4[nH]3)cc2)cc1 (stereo not drawn) | 100% (active) | 19% | -8% | 101% (active) | inactive | inactive | inactive | inactive
Cn1cc(-c2ccccc2C(=O)O)c(=O)c2cc(Cl)ccc21 | -4% | 16% | -1% | 89% (active) | inactive | inactive | inactive | inactive
O=c1cc(-c2cccc(C(F)(F)F)c2)nc(Nc2ccc(Cl)c(Cl)c2)[nH]1 | 97% (active) | 57% (active) | -2% | 97% (active) | inactive | inactive | inactive | inactive
CCc1c(C(=O)NC2CCC(N3CCC(c4ccccc4OC)CC3)CC2)[nH]c2ccc(OC)cc12 (stereo not drawn) | 99% (active) | 43% | -5% | 101% (active) | inactive | inactive | inactive | inactive
CC(Cc1ccc(OCCN2CCN(c3ccc(Cl)cc3)CC2)cc1)NCC(O)c1cccc(C(F)(F)F)c1 (stereo not drawn) | 96% (active) | 97% (active) | 1% | 99% (active) | inactive | inactive | inactive | inactive
CN1CCN(c2ccc(Nc3c4ccccc4nc4ccccc34)cc2)CC1 | 94% (active) | -3% | -4% | 100% (active) | inactive | inactive | inactive | inactive
COc1cc2ncnc(Nc3ccc(OCc4ccccc4)c(C(F)(F)F)c3)c2cc1OC | 78% (active) | 8% | 3% | 101% (active) | inactive | inactive | inactive | inactive
COc1ccc(NC(C)C(=O)Nc2ccc(Br)cc2)cc1S(=O)(=O)N1CCCCC1 (stereo not drawn) | 97% (active) | 2% | -2% | 99% (active) | inactive | inactive | inactive | inactive
CN(Cc1ccccc1)C(=O)c1nn(CCCN2CCC(N3CCCC3)CC2)cc1-c1ccc(Cl)c(Cl)c1 | 66% (active) | 43% | 0% | 102% (active) | inactive | inactive | inactive | inactive
CCN(CC)CCCn1c(N)c(-c2nc3ccccc3[nH]2)c2nc(C#N)c(C#N)nc21 | 99% (active) | 8% | 2% | 100% (active) | inactive | inactive | inactive | inactive
CCc1cccc(NC(=O)c2ccc(CN3CCCN(CC4CCCCC4)CC3)cc2)c1 | 36% | 44% | 0% | 84% (active) | inactive | inactive | inactive | inactive
Cn1cnnc1Sc1ccc(CN2CCOc3ccc(C4=CCCCC4)cc3C2)o1 | 97% (active) | 1% | 3% | 98% (active) | inactive | inactive | inactive | inactive
CN(C)CCCOc1ccccc1CN1CC[C@H](NC(=O)c2ccc(Cl)c(Cl)c2)C1 | 54% (active) | 42% | -3% | 94% (active) | inactive | inactive | inactive | inactive
Cc1cccc2[nH]c(-c3ccc(-c4ccc(CN5CCN(CCN6CCOCC6)CC5)cc4)cc3)nc12 | 74% (active) | 49% | -1% | 98% (active) | inactive | inactive | inactive | inactive
CCCCc1cc(O)c2c(c1)OC(C)(C)C=C2C1=CCN(Cc2ccccc2)CC1 | 3% | 9% | -5% | 98% (active) | inactive | inactive | inactive | inactive
COc1cc2nc(NCc3cccc(CNC(=O)c4ccc(-c5ccc(C(C)=O)cc5)cc4)c3)nc(N)c2cc1OC | 72% (active) | 32% | -2% | 100% (active) | inactive | inactive | inactive | inactive
CCOc1cc(-c2nnc3[nH]c(=O)n(C)c(=O)c3n2)ccc1OC(C)C | 86% (active) | 15% | 1% | 97% (active) | inactive | inactive | inactive | inactive
CCOC(=O)c1ccc(NC(=O)Nc2ccc(-c3ccc(-c4nc5c(C)cccc5[nH]4)s3)cc2)cc1 | 100% (active) | 60% (active) | -4% | 101% (active) | inactive | inactive | inactive | inactive
